# The panel holds about 83,000 compounds, 20% with a hit somewhere; the sample as a whole holds those more often.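 Compound tested at a single concentration for 48 hours in 96-well plates; a percent growth value below 10 was scored as active.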 Calls of active or inactive are those of the source.
# Test system: HS 578T breast
# Assay: NCI-60 one-dose screen, 48 h (100 = growth as untreated, 0 = no growth, -100 = all killed)
# Conditions: 10 µM unless noted
# Method: Growth inhibition of the HS 578T human tumor cell line is measured as a screen for anti-cancer activity. Cells are grown in 96 well plates and exposed to the test compound for 48 hours. Compounds are tested at a single concentration, which is 10^-5 M for most compounds. The reported endpoint is percent growth (GI% or GIPRCNT), where numbers from 0 - 100% represent growth inhibition, and numbers from -100% - 0 represent cell death. For example, a value of 40 represents 60% growth inhibition. A value of 0 means no net growth occurred over the course of the experiment. A value of -40 indicates 40% of cells at the beginning of the experiment died by the end of the experiment. A value of -100 means all cells are dead at the end of the experiment.
# NCI-60 Human Tumor Cell Lines Screen was performed using the standard one-dose NCI protocol, which is described in more detail at https://dtp.cancer.gov/discovery_development/nci-60/default.htm.
# Compounds with GIPRCNT values below 10 were considered active. Activity score was based on GIPRCNT using the following formula: […]
# Score is 0 for GIPRCNT values of 100 or above, 50 for GIPRCNT values of 0, and 100 for GIPRCNT values of -100.
row,Compound,growth
1,C=C[C@@H]1C[C@H](O)Cc2cc(F)ccc2N1,90.6% (inactive)
2,COc1cc(C2NN=C3c4ccccc4CCC32)cc(OC)c1OC (stereo not given),71.4% (inactive)
3,O=C(Nc1ccncc1)C(=O)c1cn(S(=O)(=O)c2ccc(Oc3ccccc3)cc2)c2ccccc12,92% (inactive)
4,Cn1ccc(=O)c(S(N)(=O)=O)c1,104% (inactive)
5,CCCCN(CCCC)C(=O)CC,149% (inactive)
6,CN(C)c1oc(C2OC2c2ccccc2)nc1C#N (stereo not given),90.1% (inactive)
7,COc1ccc(/C=C2\CN(Cc3cn(CCNc4ccnc5cc(Cl)ccc45)nn3)C/C(=C\c3ccc(OC)c(OC)c3)C2=O)cc1OC,23.4% (inactive)
8,COc1ccc(CN2CCc3c(Sc4ccccc4)nc(N)nc3C2=O)c(OC)c1,74.3% (inactive)
9,O=C(C1=Cc2cc3ccccc3n2Cc2cnnn21)c1ccccc1,69% (inactive)
10,COC(=O)C(Sc1ccc(Cl)cc1)C1SC(=S)N(Cc2ccccc2)C1=O (stereo not given),106% (inactive)
11,Nc1nnc(-c2ccc3ccccc3c2O)o1,97.9% (inactive)
12,COc1cc(/C(C#N)=C/c2ccc3c(c2OC)OCO3)cc2c1OCO2,0.131% (active)
13,Cc1ccc2nc(-c3cc4c([nH]c5ccccc54)c(-c4ccc(F)c(F)c4)n3)[nH]c2c1,108% (inactive)
14,Nc1ccc(C(=O)CSc2nc3ccccc3[nH]2)cc1,109% (inactive)
15,Fc1ccc(-c2nc(-c3nc4ncccc4[nH]3)cc3c2[nH]c2ccccc23)cc1F,96% (inactive)
16,O=C(NCCNc1nccc(-n2ccc3cccnc32)n1)c1ccc(C(F)(F)F)cc1,106% (inactive)
17,O=C1CCCCC1(c1ccccc1)c1ccccc1,99.7% (inactive)
18,O=C(Nc1ccncc1)C(=O)c1cn(S(=O)(=O)c2ccc(Cl)cc2)c2ccccc12,13.5% (inactive)
19,Cc1cc(N/N=C/c2nc(-c3ccccc3)oc2C)c2cc(Br)ccc2n1,85.8% (inactive)
20,COc1cc(-c2nn(-c3cccc(NC(=O)c4ccccc4)c3)cc2-c2ccncc2)ccc1Cl,-1.34% (active)

row,Compound,growth
1,CCOC(=O)/C(C#N)=C1/C(=O)Nc2ccccc21,121% (inactive)
2,O=C(CN1CCN(c2cc3c(cc2F)c(=O)c(C(=O)N/N=C/c2ccccc2O)cn3C2CC2)CC1)N/N=C\c1ccccc1O,57.4% (inactive)
3,COc1cc(/C=C/C(=O)c2c(C)nc3ccccc3c2C)ccc1OCCCCOc1cc2c(cc1OC)C(=O)N1CCC[C@H]1C=N2,39% (inactive)
4,C=C[C@@H]1C[C@@H]2Cc3c(C)cc(C)cc3N1O2,92.1% (inactive)
5,CC(C)(C)n1cc(-c2ccnc(NCCCNS(=O)(=O)c3ccc(C(F)(F)F)cc3)c2)c(-c2cccc(O)c2)n1,23.5% (inactive)
6,COc1ccc(/C=N\NC(=O)CN2CCN(c3cc4c(cc3F)c(=O)c(C(=O)N/N=C/c3ccc(OC)c(OC)c3)cn4C3CC3)CC2)cc1OC,-4.8% (active)
7,CN1CCN(Cc2ccc(NC(=O)c3cncc(C#Cc4cnc(N)c5ccncc45)c3)cc2C(F)(F)F)CC1,-0.418% (active)
8,O=[N+]([O-])c1ccc(OCCCOc2ccccc2)cc1,108% (inactive)
9,Nc1cc2c(cc1C(=O)c1cccc(F)c1)OCCO2,111% (inactive)
10,CCN(CC)c1ccc(N=O)cc1,93% (inactive)
11,C=C[C@@H]1C[C@H](O)Cc2c(C)cc(C)cc2N1,99.9% (inactive)
12,CSc1nc2c(c(=O)[nH]1)C(c1ccc(C)cc1)C=C(C(=O)O)N2 (stereo not given),86.3% (inactive)
13,CC(C)(C)n1cc(-c2ccnc(NCCCNS(=O)(=O)c3ccc(Cl)cc3)c2)c(-c2cccc(O)c2)n1,-12.2% (active)
14,O=C1c2ccccc2-c2ccccc2C1(Cl)Cl,-7.35% (active)
15,COc1ccc(OC)c(C2OC(c3ccc4ccccc4c3O)=NN2C(C)=O)c1 (stereo not given),71.7% (inactive)
16,CC1=C(C#N)C(=O)NC(C)C1 (stereo not given),97.2% (inactive)
17,O=S(=O)(NCCNc1nccc(-c2c(-c3ccc(O)cc3)nc3sccn23)n1)c1cccc2ccccc12,110% (inactive)
18,COc1cc(-c2nn(C(=O)NS(=O)(=O)c3ccccc3)cc2-c2ccncc2)ccc1Cl,79.4% (inactive)
19,CC(C)c1ccc2occ(C=C3C(=O)NC(=O)NC3=O)c(=O)c2c1,111% (inactive)
20,O=C(/C=C/c1c[nH]c2ccccc12)c1ccc(O)c(CN2CCN(c3ccc(F)cc3)CC2)c1,108% (inactive)
